# Laboratory results taken from PubChem BioAssay AID504652 (National Center for Advancing Translational Sciences (NCATS), 2011).
# Where “and” joins values, the source holds several entries; their conditions need not be identical. Identical values can stand only once. In all, about 360,000 compounds went through this assay and about 11,000 (3.1%) were called active. This is one part of a sample in which actives are shown more often than they occur. Values without a mark were called inactive. Cut-off read from the data, not from the text of the source: active = activity change below about -30%; inactive = the rest.
# Target: D(1A) dopamine receptor (Homo sapiens) (UniProt P21728)
# Test: Antagonist of Human D 1 Dopamine Receptor: qHTS
# Conditions: HEK293 TREx D1 cells, calcium flux, dopamine EC80; at 10 µM; active compounds read low
# From the text: Dopamine receptors (DARs) are involved in the etiology and/or therapy of a number of neuropsychiatric and endocrine disorders. For instance, all receptor-based antiparkinsonian drugs work via stimulating the […] DAR subtype whereas all FDA-approved antipsychotic agents are antagonists of this receptor. […] There are three different types of allosteric modulators that we are seeking, two of which will stimulate or augment receptor signaling, allosteric agonists and potentiators, while the third, allosteric antagonists, will attenuate receptor signaling. The present primary screening assay measures compound antagonism after an EC80 addition of dopamine by tracking calcium flux in a […], inducible Hek293 Trex D1 cell line. NIH Chemical Genomics Center [NCGC] NIH Molecular Libraries Probe Centers Network [MLPCN] MLPCN Grant: NS064831-01 Assay Submitter (PI): David Sibley
# Freshly passaged cells are plated in 1536 well black, clear bottom plates at a density of 4000 cells/well in 3 ul of complete media containing 1x tetracycline inducer. After an overnight incubation at 30 C in 5% CO2, cells are loaded with 2 ul of the no wash Calcium Assay Kit (ABD Bioquest) and incubated at room temperature for 30 to 90 minutes. Agonist read: A 10 cycle (1 second/cycle) baseline measurement is taken and then the FDSS online 1536 pintool delivers 23 nl of compound library (as well as dopamine controls) to the plate. The plate is measured for kinetically at 1 cycle/sec for 180 seconds. Following the 180 second read, 1 ul of an EC80 (negative modulation assay) is delivered by an onboard pipette head. Measurements are taken kinetically for an additional 180 seconds.
# % is set by controls: 0 for no effect and ±100 for the full control effect.
# Chain of D(1A) dopamine receptor (Homo sapiens) (P21728 whole entry, looked up): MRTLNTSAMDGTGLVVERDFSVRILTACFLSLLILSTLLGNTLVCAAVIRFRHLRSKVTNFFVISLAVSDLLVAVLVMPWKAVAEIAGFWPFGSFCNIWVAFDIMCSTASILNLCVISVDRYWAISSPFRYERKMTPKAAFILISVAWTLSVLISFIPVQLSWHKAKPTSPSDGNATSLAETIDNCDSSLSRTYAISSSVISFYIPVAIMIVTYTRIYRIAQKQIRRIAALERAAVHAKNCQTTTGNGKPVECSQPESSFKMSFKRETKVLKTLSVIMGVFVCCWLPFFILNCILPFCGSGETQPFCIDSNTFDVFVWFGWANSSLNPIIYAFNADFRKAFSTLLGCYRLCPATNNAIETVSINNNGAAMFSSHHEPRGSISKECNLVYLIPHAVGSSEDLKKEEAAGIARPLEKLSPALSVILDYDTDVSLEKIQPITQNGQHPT
row,SMILES,"activity change, negative = inhibition"
1,CCCN(C(=O)Cn1ncc2c([nH]c3ccc(C)cc32)c1=O)c1ccccc1C,11.2%
2,O=C(O)c1ccc(/C=C2\SC(=S)N(NC(=O)c3ccc(Br)cc3)C2=O)cc1,-2.74%
3,CC(=O)c1sc(NC(=O)CCN2C(=O)C3CC=CCC3C2=O)nc1-c1ccccc1 (centres undefined),2.17%
4,Cc1ccc(C)c(N2CCN(CCCNC(=O)Nc3ccc(Cl)cc3)CC2)c1,-58.4% (active)
5,Cc1ccc(N2CCN(c3ccc([N+](=O)[O-])cn3)CC2)c(C)c1,8.06%
6,Cc1ccc(CNC(=O)Cn2c(=O)ccc3cc(S(=O)(=O)N4CCCC4)ccc32)cc1,3.17%
7,COc1ccc(OCC(=O)Nc2nnc(-c3ccco3)s2)cc1,-88.7% (active)
8,COc1cc(NS(=O)(=O)c2ccc(NC(=O)CN3C(=O)c4ccccc4C3=O)cc2)ncn1,11.7%
9,CCC(C)NC(=O)c1ccc(N2CCC3(CC2)OCCO3)c([N+](=O)[O-])c1 (centres undefined),-7.67%
10,CC(=O)NC1=NN(C(C)=O)C(C)(c2ccc(Cl)s2)S1 (centres undefined),2.68%
11,Cc1c(Cl)cccc1NC(=O)CCS(=O)(=O)c1ccc2c(c1)oc(=O)n2C,-0.334%
12,O=C(NCCc1c[nH]c2ccccc12)C1CCN(Cc2ccc(Br)cc2)CC1,-56.3% (active)
13,CCOc1ccc(N2CC(c3nc4ccccc4n3CCOc3ccc(OC)cc3)CC2=O)cc1 (centres undefined),-7.94%
14,O=C(NC1CCCCC1)c1ccc2c(c1)N(Cc1ccc(Cl)cc1)C(=O)c1ccccc1S2=O (centres undefined),-15.6%
15,COc1ccc([C@H]2CC(=O)C=C(c3ccc(OC(F)(F)F)cc3)C2)cc1OC,-5.99%
16,Cc1ccc(-c2nnc(Nc3cccc(Br)c3)c3ccccc23)cc1S(=O)(=O)NCC1CCCO1 (centres undefined),-11.8%
17,Cn1c(=O)c2c(nc(SCC(=O)Nc3ccc(F)cc3)n2Cc2ccc(Cl)cc2)n(C)c1=O,-3.1%
18,O=C(CC(=O)Nc1ccc(Cl)c(Cl)c1)N/N=C/c1ccc(O)cc1,-37.9% (active)
19,COc1ccc(CCNC(=O)Cn2c(=O)n(-c3ccccc3)c(=O)c3c(C)c(C)sc32)cc1OC,2.12%
20,COc1ccccc1C(=O)OCC(=O)NCCNC(=O)COC(=O)c1ccccc1OC,9.27%
21,O=Cc1c(N2CCN(c3cccc(Cl)c3)CC2)nc2ccccn2c1=O,-43.5% (active)
22,Nc1ccc(C(=O)N2CCN(S(=O)(=O)c3ccc(Cl)cc3)CC2)cc1[N+](=O)[O-],-1.4%
23,CCOC(=O)CSc1nnc(CNc2nc(-c3ccccc3)cs2)n1C,-37.1% (active)

row,SMILES,"activity change, negative = inhibition"
1,O=C(CNC(=O)c1ccc2ccccc2c1)Nc1ncccc1O,-39.8% (active)
2,Cc1ccc2nc(COc3cccc(NC(=O)c4cccc(Cl)c4)c3)cc(=O)n2c1,3.14%
3,CCOc1ccc(CCNC(=O)Nc2ccccc2)cc1OCC,14.7%
4,O=C(NC1(C(F)(F)F)N=C(c2ccccc2)N(C2CCCCC2)C1=O)c1ccccc1F (centres undefined),-5.87%
5,CCS(=O)(=O)n1nc(-c2ccc(OC)cc2)nc1SC,-19.3%
6,O=C(Nc1nnc(C2CC2)s1)c1ccccn1,-8.58%
7,COc1ccc(NS(=O)(=O)c2ccc(N3CCN(CCO)CC3)c([N+](=O)[O-])c2)cc1,-20.8%
8,COc1cccc(COC(=O)C2CCN(S(=O)(=O)c3ccc(Cl)cc3)CC2)c1OC,-32.8% (active)
9,COc1ccc(OCC(=O)NCCS(=O)(=O)N2CCN(c3ccc(F)cc3)CC2)cc1,-3.53%
10,Cc1ccc(/C=C(\C#N)C(=O)Nc2cc(C)ccc2C)cc1,2.52%
11,COc1ccc(/C(N)=N/OC(=O)CCCc2ccccc2)cc1,-50.3% (active)
12,Cc1ccc(C2c3[nH]c4ccccc4c3CCN2C(=O)c2cccc(C)c2)cc1 (centres undefined),-0.549%
13,Fc1ccc(CN2CCc3nc(Nc4ccccc4)ncc3C2)cc1F,5.84%
14,CCOCCc1nn2c(=O)cc(COC(=O)CNC(=O)c3ccc(C(C)(C)C)cc3)nc2s1,-0.812%
15,CC(C)Cc1nnc(NC(=O)CCC(=O)Nc2ccc3cn[nH]c3c2)s1,-55.6% (active)
16,Cn1c(SCc2ccc(F)cc2)nnc1-c1ccncc1,5.13%
17,CCN(CC)C(=O)CSc1nnc(-c2ccc(S(=O)(=O)NCc3ccccc3Cl)cc2)o1,-32.6% (active)
18,CCCSC(=S)NC1CCS(=O)(=O)C1 (centres undefined),-7.48%
19,COc1cccc(NC(=O)CN(C)C(=O)/C=C/c2cc(OC)ccc2OC)c1,24.2%
20,Cc1cc(C)cc(-n2c(SCC(=O)NCC3CCCO3)nc3c([nH]c4ccccc43)c2=O)c1 (centres undefined),-4.35%
21,COc1cc(OC)c(NC(=O)c2cc(S(=O)(=O)N3CCCC3)cn2C)cc1Cl,-11%
22,CCn1cc2nc(SCc3ccccc3Cl)n(CCc3ccccc3)c(=O)c2n1,19.6%
23,CC(Nc1nc(N2CCOCC2)nc2ccccc12)c1ccccc1 (centres undefined),-48.3% (active)

row,SMILES,"activity change, negative = inhibition"
1,Cc1cc(C)cc(NC(=O)c2cnc3sc(N4CCCC4)nn3c2=O)c1,-28.3%
2,Cc1cccc(C(=O)N2c3nc(-c4ccco4)nn3C3(CCCCC3)[C@@H]3CCCC[C@@H]32)c1,4.44%
3,CCn1c2ccccc2c2nnc(SCC(=O)O)nc21,6.1%
4,COc1ccccc1NC(=O)Nc1nc(CC(=O)Nc2ccccc2F)cs1,2.24%
5,COc1ccc(-n2c(SCC(N)=O)nc3c(oc4ccccc43)c2=O)cc1,10.8%
6,CCOC(=O)[C@@H]1[C@H]2COc3cc(OC)ccc3[C@@H]2N2C(=O)N(c3cccc(C)c3)C(=O)[C@@]12C,-0.419%
7,COc1cc(OC)c2ccc(=O)oc2c1C(CCN1CCN(c2ccccc2)CC1)c1ccc2c(c1)OCO2 (centres undefined),-83.8% (active)
8,CS(=O)(=O)c1ccc(-c2nnc(NC(=O)c3ccc4c(c3)OCCO4)o2)cc1,-10.1%
9,COC(=O)c1sccc1S(=O)(=O)N(CC(=O)Nc1ccc(C)c(F)c1)c1ccc(C)c(C)c1,-13.6%
10,O=C(CCCN1CCc2[nH]c3ccc(F)cc3c2C1)c1ccc(F)cc1,-73% (active)
11,COc1ccccc1CNC(=O)CS(=O)(=O)c1cccc2nsnc12,13.8%
12,Cc1oc(C)c(C(=O)NCCCC(=O)O)c1C(=O)NCCCC(=O)O,1.94%
13,Cc1ccc(C)c(Cn2c(C(=O)O)c(CNCc3cccs3)c3ccccc32)c1,57.2%
14,Cc1ccc(C2CCN(C(=O)c3cnn(-c4ccccc4Cl)c3C3CCN(C(=O)OC(C)(C)C)CC3)C2)cc1 (centres undefined),6.31%
15,Cc1ccc(NC(=O)CSc2nc3c([nH]c4ccccc43)c(=O)n2-c2ccccc2)c(C)c1,-35.7% (active)
16,COc1ccc(NC(=O)c2cc3cc(C)ccc3n2C)cc1,7.2%
17,COc1ccc(NC(=O)CN2CCCN(Cc3ccccc3)S2(=O)=O)cc1,-2.48%
18,Cc1ccc2ncc(C(=O)Nc3ccc(OC(F)(F)F)cc3)c(=O)n2c1,0.312%
19,CC(C)(C)n1nc2c(c1NC(=O)c1cc3ccccc3o1)CSC2,6.7%
20,Cn1c(CNc2nc(-c3ccccc3)cs2)nnc1SCC(=O)c1ccccc1,-24.4%
21,CCOC(=O)c1c(NC(=O)CSc2cn(CC)c3ccccc23)sc2c1CCC2,-30.9% (active)
22,CCc1nn(CCCC(=O)NC(C)c2ccccc2)c(=O)c2cc3occc3n12 (centres undefined),5.05% and -4.27%
23,Cc1cn(C)c(CC(=O)NCc2ccc(Cl)cc2)c1C(=O)O,-2.23%

row,SMILES,"activity change, negative = inhibition"
1,COc1ccc(OC)c(CNC(=O)c2c3c(nc4ccccc24)C(=O)N(C2CCCCC2)C3)c1,18.9%
2,COc1ccccc1C(=O)NCCn1cc(SCc2ccccc2Cl)c2ccccc21,-10.4%
3,CN(C)CCN(C(=O)C1=COCCO1)c1nc2ccc(Cl)cc2s1,-46.4% (active)
4,COc1ccc(C(CNC(=O)COc2ccc([N+](=O)[O-])cc2)N2CCCCC2)cc1 (centres undefined),6.98%
5,O=C(NCCCN1CCCC1=O)c1cccc(S(=O)(=O)NCc2ccccc2)c1,-24.9%
6,COc1ccc(C(=O)Nc2cccc(C(=O)OCc3cc(=O)n4c5c(sc4n3)CCCC5)c2)cc1,-2.93%
7,O=C(Nn1cnnc1)c1ccc([N+](=O)[O-])cc1,-2.94%
8,Cc1ccc(NC(=O)CN2C(=O)CC(C)Sc3ccccc32)c(C)c1 (centres undefined),5.35%
9,COc1ccc(N2CCN(c3nc(-c4ccccc4F)nc4ccccc34)CC2)cc1,-14.4%
10,O=S(=O)(Oc1ccccc1C(=S)N1CCOCC1)c1ccc(Cl)cc1,-1.41%
11,O=C(O)c1cccnc1Sc1ncnc2sc3c(c12)CCC3,11.4%
12,CCN(Cc1ccncc1)C(=O)c1cccc(S(=O)(=O)N2CCOCC2)c1,-44.2% (active)
13,C#CCOCCOCCOCCNc1nc(N2CCN(C(=O)C(Cc3ccc(O)cc3)n3cc(C(N)CC(C)C)nn3)CC2)nc(N2CCN(C(=O)C(Cc3ccc(O)cc3)n3cc(C(N)C(C)CC)nn3)CC2)n1 (centres undefined),-10.5%
14,COc1ccccc1/C=C/c1nc(C#N)c(NC(C)c2ccccc2)o1 (centres undefined),4.56%
15,COC(=O)CN1C(=O)CSc2ccc(S(=O)(=O)Nc3cc(C)ccc3C)cc21,7.51%
16,FC(F)(F)c1cc(Nc2nc3ccccc3c3nncn23)ccc1Cl,-0.606%
17,Cn1c(=O)n(Cc2c(F)cccc2Cl)c(=O)c2c1nc1n2CCN1c1ccc(F)cc1,-4.11%
18,O=C(c1ccc2c(c1)N(Cc1ccccc1)C(=O)c1ccccc1S2(=O)=O)N1CCCC1,1.23%
19,Cc1nn(-c2ccccc2)c(Cl)c1/C=C/C(=O)c1ccc(O)cc1,-19.2%
20,COc1ccc(-c2onc(C)c2C)cc1S(=O)(=O)NCCc1ccccc1,-3.85%
